Screening results (PubChem)
ER stress death: ER stress cell death inhibition; actives 0.33% (n = 48,000); relative survival (cellular ATP), % at 15 µg/mL (by protocol); CSM14.1 thapsigargin ER stress survival, ATP luminescence;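 active = survival measured by cellular ATP above 50% at 15 µg/ml in the first screen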;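 also: cell death triggered by about 15 µM thapsigargin; ATP read 24 h after thapsigargin was added; plate controls were thapsigargin with DMSO for no effect and DMSO without thapsigargin for full effect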
Starred values were filed as active, the others as inactive. The sample as a whole holds a higher share of hits than the screen did.

SMILES	ER stress death
CCOc1ccccc1N1CCN(C(=O)c2cccc(F)c2)CC1	4
O=C(O)/C=C/C(=O)Nc1ccc(OC(F)(F)Cl)cc1	108*
CC(C)OP(=O)(OC(C)C)C(Nc1cccc([N+](=O)[O-])c1)c1cccc([N+](=O)[O-])c1 (centres undefined)	6
COc1cc(C=C2C(=O)N(C)C(=O)N(C)C2=O)ccc1OCc1ccc(C(=O)O)cc1	2
COc1ccc(C2CC(C(F)(F)F)n3ncc(C(=O)Nc4ccc(F)cc4F)c3N2)cc1OC (centres undefined)	3
CCOc1ccc(NC(=O)c2ccoc2C)cc1	0
CC(C)OP(=O)(OC(C)C)C(Nc1cccc(N)c1)c1cccc(N)c1 (centres undefined)	81*
Cc1ccc(SCCc2nnc(N)s2)cc1	7
O=C1CC(c2ccccc2)CC2=C1C(c1ccc(Br)cc1)Nc1ccccc1N2 (centres undefined)	12
O=C(COc1ccc(F)cc1)Nc1ccc2[nH]c(=O)[nH]c2c1	3
O=C1C=C(c2ccccc2)CC(c2ccccc2)C1n1nnc2ccccc21 (centres undefined)	95*
O=C(c1ccccc1)N1CCN(Cc2cccc(Oc3ccccc3)c2)CC1	59*
COc1ccc(-c2cc(C(F)(F)F)n3nc(C(=O)O)c(Cl)c3n2)cc1	-5
Cc1nc2c(c3c1[nH]c1ccccc13)/C(=N\O)CC(C)(C)C2	3
CCOc1cc(C2Nc3ccccc3NC3=C2C(=O)CC(c2ccc(OC)cc2)C3)cc(Cl)c1O (centres undefined)	112*
CC(C)(C)C1CCc2c(sc3ncn(N)c(=N)c23)C1 (centres undefined)	-28
Cc1ccc(/C=N/Nc2nc(N3CCOCC3)nc(N3CCOCC3)n2)c(C)c1	6
C=CCOc1ccc2c(C)c(CC)c(=O)oc2c1C	4
Cc1c(-c2cccs2)nc2ccccc2c1C(=O)O	-3
O=C1C=C(NCCc2c[nH]c3ccccc23)CC(c2ccccc2)C1 (centres undefined)	54*
COC(=O)C1(CC(=O)C(C)(C)C)NN=C(c2ccccc2)S1 (centres undefined)	6
CC(=O)CC(=O)Nc1cc(Cl)ccc1C	65*
CCC(C)NC(=O)c1ccc(CN(c2ccc(C)c(C)c2)S(C)(=O)=O)cc1 (centres undefined)	0
CCC(=O)N1c2ccccc2NC2=C(C(=O)CC(C)(C)C2)C1c1ccc(N(CC)CC)cc1 (centres undefined)	53*
O=C(c1cccc(Cl)c1)N1CCN(c2ccc([N+](=O)[O-])cc2Cl)CC1	2
SMILES	ER stress death
Cc1ccc(N2C(=O)C(=O)/C(=C(/O)c3ccccc3)C2c2ccc(O)cc2)cc1Cl (centres undefined)	5
COc1cccc(CN2CCN(C(=O)c3ccccc3)CC2)c1OC	-2
Cc1ccc(C2Nc3ccccc3NC3=C2C(=O)CC(c2ccc(Cl)cc2)C3)cc1 (centres undefined)	4
CCn1c2ccccc2c2cc(CN3CCN(C(=O)c4ccc(OC)c(OC)c4)CC3)ccc21	122*
COc1ccc(C2CC(=O)C3=C(C2)Nc2ccccc2NC3c2ccc(Cl)c([N+](=O)[O-])c2)cc1 (centres undefined)	104*
COc1ccc(CN2CCN(Cc3ccccn3)CC2)cc1Br	-5
CSc1ccc(C2Nc3ccccc3NC3=C2C(=O)CC(c2ccc4c(c2)OCO4)C3)cc1 (centres undefined)	-3
O=C1CC(c2ccc3c(c2)OCO3)CC2=C1C(c1cc3c(cc1Br)OCO3)Nc1ccccc1N2 (centres undefined)	6
CCSc1nnc(-c2ccc(OC)cc2)c2ccccc12	0
CNC(=O)C(=O)Nc1ccc(Oc2ccccc2)cc1	11
COc1ccc(/C=C(\NC(=O)c2ccccc2Br)C(=O)O)cc1	6
CCn1c2ccccc2c2cc(CN3CCN(Cc4ccc(OC)c(OC)c4OC)CC3)ccc21	-4
O=C(c1ccc(F)cc1)N1CCN(Cc2ccc(Cl)cc2)CC1	6
O=C1CC(c2ccccc2)CC2=C1C(c1ccc(-c3ccccc3)cc1)Nc1ccccc1N2 (centres undefined)	8
COc1ccc(C2CC(C(F)(F)F)n3nc(C(=O)Nc4c(F)cc(F)cc4Br)c(Cl)c3N2)cc1OC (centres undefined)	-1
O=C(NCc1ccco1)c1ccc(C#Cc2ccccc2)cc1	1
COc1ccc(CC(=O)Nc2cccc(Br)c2)cc1OC	6
COc1ccc(CNc2ccc3c(c2)ncn3C)cc1	0
COc1cc(C(=O)N2CCN(Cc3ccccc3C(F)(F)F)CC2)cc(OC)c1OC	8
COc1ccc(N2C(=O)CC(N3CCN(C(c4ccccc4)c4ccc(Cl)cc4)CC3)C2=O)cc1 (centres undefined)	110*
O=C(NCc1ccncc1)C(=O)Nc1nc(C23CC4CC(CC(C4)C2)C3)cs1	88*
COC(=O)c1ccc(N2C(=O)CC(NCc3ccc(Cl)c(Cl)c3)C2=O)cc1 (centres undefined)	1
COCCOC(=O)c1ccc(NC(=O)C2COc3ccccc3O2)cc1 (centres undefined)	-4
COc1ccc(C(=O)N2CCN(Cc3ccccc3)CC2)c(OC)c1	-2
CCN(CC)c1ccc(Nc2nc(-c3c(C)nc4sccn34)cs2)cc1	24
SMILES	ER stress death
O=C(c1cccc(Cl)c1)N1CCN(c2cccc(Cl)c2)CC1	8
Cc1sc2ncnc(N3CCCCCC3)c2c1C	-4
COc1cc2c(cc1NCc1ccc3c(c1)OCO3)oc1ccccc12	-6
O=C(NCc1ccncc1)c1cccs1	18
O=C1C2C(c3ccccc3)C=CC(c3ccccc3)C2C(=O)N1c1ccc2c(c1)oc1ccccc12 (centres undefined)	23
CC1(C)C(=O)N(Cc2ccccc2)c2ccccc2N1C(=O)c1ccc(Cl)cc1	4
O=C1/C(=C/c2cc(Cl)cc(Cl)c2O)SC(=S)N1Cc1ccccc1	11
Cc1ccc(S(=O)(=O)Nc2ccc(N3CCCCC3)cc2)cc1[N+](=O)[O-]	9
O=C(Nc1cccc2ccccc12)C1C2CCC3C(CCC21)C3(Cl)Cl (centres undefined)	2
CCOCCOC(=O)c1ccc(NC(=O)c2cccs2)cc1	1
COc1ccc(/C=N/OCC(=O)N2CCN(C(c3ccccc3)c3ccccc3)CC2)cc1OC	116*
Fc1ccccc1Cn1nnc(-c2ccccc2)n1	7
COc1ccc(C2(CC(=O)O)CCOC(C)(C)C2)cc1 (centres undefined)	10
N#C/C(=C\c1ccc(OCc2ccccc2)cc1)c1nc(-c2ccc(Br)cc2)cs1	14
C=C(C)CSc1nc(SCC(=C)C)c2c3c(sc2n1)COC(C)(C)C3	0
COc1ccc(C2CC(=O)C3=C(C2)Nc2ccccc2NC3c2cccc(F)c2)cc1OC (centres undefined)	2
O=C1N=c2ccccc2=C1c1sc(Nc2cccc(Cl)c2Cl)nc1O	0
CCOc1cc(C2Nc3ccccc3NC3=C2C(=O)CC(c2ccccc2)C3)cc(Br)c1O (centres undefined)	35
CCCNC(=O)OCC12COC3c4ccccc4OC(C)(CC1C)C3C2C (centres undefined)	10
O=C(NN=C1CCCCC1)c1ccc(O)cc1	-5
COc1ccc(-c2cc(-c3ccc(C)cc3)nc(N/N=C/c3cccc(OC)c3O)n2)cc1OC	2
O=C1CC(c2ccccc2)CC2=C1C(c1cc(Br)ccc1F)Nc1ccccc1N2 (centres undefined)	80*
